Rows were chosen to be rich in hits. Some 10% of all compounds tested hit in one or more screens of this group.
Luciferase inh: inhibitors of firefly (Photinus pyralis) luciferase; P08659; purified P. pyralis luciferase, luminescence, biochemical; Potency, µM (titrated, usually from 115 µM), most hits filed as inhibitors; 76,000 compounds, 2.5% hits; note: nearly all actives have a fitted effect of over 65% in size
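Biochemical qHTS: compound (6-point titration) added to 10uM D-luciferin plus 10uM ATP in Tris acetate pH 7.5 buffer with Mg, Tween-20 and BSA, then purified enzyme at 10nM; light output imaged.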
3T3 cytotox: NIH 3T3 cell cytotoxicity | NIH 3T3 viability, CellTiter-Glo ATP luminescence, 48-72 h | Potency, µM (titrated, usually from 96.7 µM), inactives show at the top dose activity change, negative = cytotoxicity, usual class: inhibitors | 94,000 compounds, 4.3% hits; note: nearly all actives have a fitted effect of over 55% in size
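Cells were seeded at 400 per well, treated with pin-transferred compound, and kept 48 or 72 hr at 37 °C before CellTiter-Glo addition and luminescence imaging of cellular ATP.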
NPR1 antag: human Npr1 receptor antagonism; AID 1347048; HEK293 hNpr1 GloSensor cGMP, ANP-stimulated luminescence; Potency, µM (top dose mostly 46.3 µM), for the others: top-dose activity change, negative = inhibition, hits mostly inhibitors; 76,000 compounds, 1.6% hits; P16066; calls by dose curve; note: nearly all actives have a fitted effect of over 60% in size
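Compound pre-incubated 30 min at room temperature on GloSensor-loaded HEK293 cells stably carrying hNpr1 and the pGS-40F cGMP biosensor. Stimulation uses hNppA at 0.1 nM final; luminescence is taken at baseline and 20 min post-agonist.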
GPT2 inhibitor: GPT2 alanine aminotransferase inhibition; Q8TD30; Recombinant GPT2, coupled pyruvate oxidase/HRP Amplex Red fluorescence; Potency, µM (doses to about 57.7 µM), inactives show at the top dose activity change, negative = inhibition, usual class: inhibitors; 100,000 compounds, 0.25% hits; note: nearly all actives have a fitted effect of over 60% in size
Target sequence (Q8TD30 whole entry, looked up): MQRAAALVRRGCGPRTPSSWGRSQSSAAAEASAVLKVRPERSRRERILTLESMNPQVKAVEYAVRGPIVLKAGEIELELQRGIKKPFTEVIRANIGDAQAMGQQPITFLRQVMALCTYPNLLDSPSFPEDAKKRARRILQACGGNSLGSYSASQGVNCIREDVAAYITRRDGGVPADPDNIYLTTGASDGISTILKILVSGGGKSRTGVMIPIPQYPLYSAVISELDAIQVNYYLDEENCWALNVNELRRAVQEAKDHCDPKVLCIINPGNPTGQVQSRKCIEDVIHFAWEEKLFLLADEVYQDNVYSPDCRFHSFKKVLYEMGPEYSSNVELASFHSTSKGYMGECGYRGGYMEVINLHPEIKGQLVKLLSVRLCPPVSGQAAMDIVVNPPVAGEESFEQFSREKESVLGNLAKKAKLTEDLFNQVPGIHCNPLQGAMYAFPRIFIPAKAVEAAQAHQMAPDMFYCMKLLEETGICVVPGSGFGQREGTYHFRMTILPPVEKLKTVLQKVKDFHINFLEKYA
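GPT2 10ng/uL, a-KG 250uM, L-Ala 2mM, HEPES pH7.5 + 0.0001% Tween; 30 min RT. Then Amplex mix (PO/HRP/ThPP), 30 min RT dark, fluorescence. AOA 50uM used as positive control.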
HEK cytotox: cytotoxic compounds in HEK 293 cells; HEK 293 viability, ATP luminescence (CellTiter-Glo), 48-72 h; Potency, µM (doses to about 115 µM), without a hit: at the top dose activity change, negative = cytotoxicity, most hits filed as inhibitors; 94,000 compounds, 6.6% hits; note: nearly all actives have a fitted effect of over 60% in size
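Pintool-delivered compounds were incubated with HEK 293 cells (250 cells/well) at 37 degree Celsius for 48 or 72 hr. ATP-dependent luminescence (CellTiter-Glo) then reported remaining viable cells.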
An asterisk follows results filed as active; i = inactive; ? = inconclusive; · = no result given; ! = a repeat was not active; [ ] = remark or other dose. Unless noted, calls come from the whole dose curve; as a rule, active = well fitted curve in the direction sought with a large enough effect; inconclusive = small, poorly fitted or top-dose-only effect, or another doubt; inactive = no such curve, though single readings can be large; an effect the other way counts as inactive or inconclusive. % is set by controls: 0 for no effect and ±100 for the full control effect; potency is the fitted concentration of half-maximal effect.

SMILES	Luciferase inh	3T3 cytotox	NPR1 antag	GPT2 inhibitor	HEK cytotox
Clc1ccc(-c2cnc3n2C[C@H](CNCc2ccc4c(c2)OCO4)OC3)cc1	i	?	?	-6%[88.5 µM]	89µM*
COc1ccc(OCc2cc(C(=O)NCCc3nc(C)c(C)s3)no2)c(Cl)c1	?	?	0%	i	32µM*
O=C(c1ccc(C(F)(F)F)cc1)N1CCC2(C1)C(=O)N(Cc1ccccc1)c1ccccc12 (configuration not stated)	i	25µM*	?	i	22µM*
COC1CCOC2(CCN(C(=O)NCCc3ccccc3)CC2)C1 (configuration not stated)	28µM*	2%	-3%	i	5%
CN1CCCC12Cc1ccccc1CN(C(=O)C1CCCC1)C2 (configuration not stated)	·	-17%	·	0%	-29%
CCn1c(=O)c2ccnn2c2ccc(C(=O)Nc3ccc(C)c(F)c3)cc21	i	-6%	4%	1%	45µM*
CCOC(=O)C1(Cc2ccccc2C)CCCN(C(=O)c2csc(C)n2)C1 (configuration not stated)	40µM*	0%	-2%	3%	-17%
Clc1cccc(-c2cnc([C@@H]3COCCN3Cc3ncc[nH]3)[nH]2)c1	i	-1%[138 µM]	1%[70.6 µM]	-9%[88.5 µM]	-10%[172 µM]
COc1cccc(N2CCN(c3nc(C(=O)NCc4ccco4)cs3)CC2)c1	i	?	-9%	-22%	45µM*
Cc1ccc(C(=O)N2CCN(c3cc(-c4cccs4)[nH]n3)CC2)cc1	i	13µM*	-1%	0%	?
Fc1ccc(Cc2nc3nccc(-c4ccc5c(c4)OCCCO5)n3n2)cc1	?	?	-2%	-3%	45µM*
Cc1noc2c(-c3cccnc3NCCCn3ccnc3)cc(-c3ccccc3)nc12	i	?	1%[70.6 µM]	2%[88.5 µM]	71µM*
COCC1CN(C)CC12CCN(S(=O)(=O)c1ccc3c(c1)CCC3)CC2 (configuration not stated)	i	?	-22%	?	?
CCc1ccc(C(=O)N2CCCC(c3noc(-c4cc5c(=O)[nH]c(C)cn5n4)n3)C2)cc1 (configuration not stated)	i	-10%	23%	i	-26%
Cc1nnc(-c2cc(Nc3cccc(N(C)C)c3)ccn2)n1C1CCCCC1	i	?	-6%[70.6 µM]	i	89µM*
COc1cc(=O)n2c(c1C(=O)Nc1ccc(N(C)C)cc1)CCCC2	35µM*	-30%	-5%	-5%	?
O=C(Cc1ccc(F)cc1)N1CCC2(CC1)CN(Cc1ccccc1)CC2CO (configuration not stated)	i	?	-28%	?	45µM*
CCC1CN(c2ccc(-c3nc(-c4ccc(OC)cc4)no3)cn2)CCN1C (configuration not stated)	?	79µM*	-4%	i	?
CCN1CCN(C(=O)c2cn3cc(-c4cccc(C(F)(F)F)c4)sc3n2)CC1	·	-24%	·	i	0%
COCCN[C@@H]1C[C@@H]2c3[nH]c4ccccc4c3C[C@@H](C(=O)OC)N2[C@H](c2ccc(C(F)(F)F)cc2)C1	i	45µM*	-2%	i	35µM*
Cc1cn2nc(C(=O)NCc3ccc(F)cc3F)cc2c(N(C)Cc2ccccc2)n1	i	35µM*	2%	-10%	?
O=C(Cc1ccccc1)N1C[C@@H](CO)[C@@H]2Oc3ccc(Cl)cc3[C@@H]21	·	?	·	·	79µM*
O=C1CCCCCN1C1CCN(Cc2cccnc2)CC1	i	-15%[138 µM]	0%[70.6 µM]	i	-18%[172 µM]
Cc1nc(CN2Cc3nc(-c4cccc(C(F)(F)F)c4)ccc3OCC2=O)cs1	i	79µM*	-2%[70.6 µM]	4%[88.5 µM]	100µM*
N#Cc1cccc(NC(=O)N[C@H]2CO[C@H]3[C@@H]2OC[C@@H]3Nc2nccc(C3CCCC3)n2)c1	i	?	?	-47%[88.5 µM]	?
SMILES	Luciferase inh	3T3 cytotox	NPR1 antag	GPT2 inhibitor	HEK cytotox
N#Cc1cccc(C(=O)NC2CCN(c3cc(-c4ccc(F)cc4)[nH]n3)C2)c1 (configuration not stated)	i	?	-11%	?	45µM*
COc1ccccc1CCC(=O)N1CCC(Cc2nc(-c3ccc(F)cc3)no2)CC1	i	?	?	i	?
O=C(c1ccc(F)c(Cl)c1)N1CCC2(CC1)CN(C1CCC1)CC2CO (configuration not stated)	i	?	-12%	i	?
O=C(NCc1ccc(Cl)cc1)C1CCN(c2nccc(Nc3ccccc3F)n2)CC1	·	28µM*	·	4%	18µM*
COc1ccccc1-c1ccc(CN2CCCCC2C(=O)NC2CCCCC2)cc1 (configuration not stated)	·	45µM*!	·	·	22µM*!
CCn1cc(S(=O)(=O)N2CCCCC2c2nc(CCOc3ccc(F)cc3)no2)cn1 (configuration not stated)	i	?	-19%	i	45µM*
O=C(NC1CCCC1)[C@@H]1CCCN1c1nccc(Nc2ccccc2Cl)n1	·	?	·	2%	?
COc1ccc(C2(C(=O)N3CCCC(CN4CCOCC4)CC3)CC2)cc1 (configuration not stated)	i	-15%	-3%	2%	-20%
COc1cccc(CN2CCCn3nc(C)c(-c4ccccc4[S+](C)(=O)[O-])c32)c1	i	?	-15%[70.6 µM]	i	?
CSc1ccc(-c2cccc(CN3CCC(N[S+](=O)([O-])c4cccc(C(F)(F)F)c4)CC3)c2)cc1	·	10µM*	·	·	13µM*
COc1ccc(OC)c(S(=O)(=O)N2CCC(C(=O)N3CCCCCCNC(=O)CC3)CC2)c1	i	-10%	-3%	2%	i
O=C(c1ccc2ccccc2n1)N1CCC(n2cc(-c3nc(-c4ccccc4)no3)nn2)C1 (configuration not stated)	28µM*	?	?	-6%	?
Cc1ccc(OCC(=O)N2CCCN(S(C)(=O)=O)c3ccccc32)cc1	i	22µM*	2%	i	-26%
COC(=O)c1ccccc1Nc1nc(-c2ccccc2)no1	14µM*	i	-9%	?	10%
Cc1ccc(-c2nnc3ccc(NCCN(C)C)nn23)nc1	i	?	0%[70.6 µM]	-11%[88.5 µM]	0%[172 µM]
O=C(c1ccc(Cl)nc1)N1CCN(CCn2nc3n(c2=O)CCCC3)CC1	·	i	·	·	0%
O=C1CCC(c2ccccc2)(C2CCN(Cc3ccc(I)cc3)CC2)C(=O)N1 (configuration not stated)	·	·	·	0%	·
CC(=O)N1CC[C@H](c2nc3ccc(C(F)(F)F)cc3[nH]2)C1	i	?	3%[70.6 µM]	-11%[88.5 µM]	-9%[172 µM]
Cc1cccc2c1O[C@H]1[C@H](CO)CN([S+](=O)([O-])Cc3ccccc3)[C@@H]21	·	?	·	·	79µM*
COc1ccc(-c2nccn3cc(C(=O)NCCc4cccnc4)nc23)cc1	i	-21%	0%	4%	-14%
Cc1nc(N2CCC(NC(=O)c3ccccc3Cl)CC2)cc(C(F)(F)F)n1	i	-16%	-21%	i	?

High-throughput results deposited in PubChem by National Center for Advancing Translational Sciences (NCATS).
